# Screens: PubChem BioAssay, several laboratories
# MEKK2 WT-MEK5 = modulators of MEK5 binding to wildtype MEKK2, primary screen, biochemical, multiplex bead flow cytometry, Alexa488-MEK5; binding response (% of control), % at 10 µM; actives 1.1% (n = 290,000); Mitogen-activated protein kinase kinase kinase 2 (Homo sapiens), Q9Y2U5; AID 1531, 2009; Alexa488-MEK5 binding to MEKK2 WT; actives lie on both sides; in the data active means binding response below about 67% or above about 130%
# MEKK2 mut-MEK5 = MEK5 binding signal on mutant MEKK2 PB1, primary screen, biochemical, multiplex bead flow cytometry, Alexa488-MEK5 | percent response, % at 10 µM | Alexa488-MEK5 binding to MEKK2 mutant | actives 0.35% (n = 290,000) | AID 1530, 2009; in the data active means percent response above about 24%, passing the limit was not always enough
# MEKK3 PB1 HTS = modulators of MEKK3-MEK5 PB1 binding, primary screen, biochemical, wildtype MEKK3, multiplex bead flow cytometry, Alexa488-MEK5. Mitogen-activated protein kinase kinase kinase 3 (Homo sapiens), Q99759. bead-based flow cytometry, Alexa488-MEK5 binding to MEKK3; actives lie on both sides; 0 = blocked by unlabeled MEK5, 100 = vehicle. binding response (% of control), % at 10 µM. actives 1.4% (n = 290,000). AID 1529, 2009;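 active means binding response more than 3 SD above or below the average of its plate-row segment, actives on both sides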;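 further: Alexa488 bead fluorescence after subtracting the streptavidin-only scavenger bead signal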
# UBC13 inh = UBC13 polyubiquitin chain formation inhibitors, primary screen, biochemical, TR-FRET, uHTS; actives 0.47% (n = 330,000); inhibition, % at 20 µM; in the data active means inhibition above about 45%, passing the limit was not always enough
# Target sequence (P61088 whole entry, looked up): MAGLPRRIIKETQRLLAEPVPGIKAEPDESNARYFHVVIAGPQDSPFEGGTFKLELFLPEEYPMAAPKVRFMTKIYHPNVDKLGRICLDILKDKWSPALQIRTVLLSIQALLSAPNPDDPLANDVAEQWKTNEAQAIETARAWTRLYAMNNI
# Active calls of the source: *; . = no result shown; [ ] = remark or other dose. Hits are enriched below; roughly 2.3% of the tested compounds scored in any of these assays.
SMILES,MEKK2 WT-MEK5,MEKK2 mut-MEK5,MEKK3 PB1 HTS,UBC13 inh
NN/C(=C\[N+](=O)[O-])Nc1ccc(Cl)cc1,94,-5,101,-17
COc1ccc(CNC(=O)Cn2nc(C(F)(F)F)c(Br)c2C)cc1,104,2,102,-8
CN(C)[C@@H]1C(=O)C(C(=O)NCN2CCCC2)=C(O)[C@@]2(O)C(=O)C3=C(O)c4c(O)cccc4[C@@](C)(O)C3CC12 (some centres not stated),26*[inhibitor],-11,63,.
COc1ccc(-c2nnc(C)c3nocc23)cc1,101,4,104,-14
Cc1ccc(NC(=S)N(CCN2CCCCC2)Cc2ccco2)cc1,96,-3,91,9
CN(C)c1ccc(C(C(=O)NCC2CCCO2)N(C(=O)c2snc(C(N)=O)c2N)c2ccc3c(c2)OCO3)cc1 (configuration not stated),99,-3,99,38
Cc1c(C(=O)/C=C/N(C)C)nnn1-c1ccc(Cl)cc1C#N,102,2,101,-5
COc1ccc(C(CNC(=O)c2oc3cc(C)c(Cl)cc3c2C)N2CCCCC2)cc1 (configuration not stated),169*,37*,108,9
COC(=O)CCC(=O)OC1(C)C(=O)C2=CN(Cc3ccccc3)C(c3ccc(OC)cc3)=CC2=C(Br)C1=O (configuration not stated),-6.0*,-4,90,-85
O=C(NCc1ccccc1)c1nc(S(=O)(=O)Cc2ccccc2)ncc1Cl,103,1,102,15
COc1ccc(/C=C2\Oc3cc(OCC(=O)N4CC(O)C[C@H]4C(=O)O)ccc3C2=O)cc1OC (some centres not stated),100,-1,98,-12
OCCOCCN1CCN(C(=S)Nc2ccccc2)CC1,105,0,107,-6
Cc1ccc2cc(C3CC(c4cccs4)=NN3S(C)(=O)=O)c(Cl)nc2c1 (configuration not stated),-4.0*,5,97,-8
Cc1ccsc1/C=N/NC(=O)Cn1nc(C)c([N+](=O)[O-])c1C,92,-13,93,-14
CCCNC(=O)c1nnsc1Sc1ccc(Cl)cc1,115,0,120,-1
CC(Sc1ccc(Cl)cc1)C(=O)Nc1ccc2c(c1)OCO2 (configuration not stated),96,2,108,3
CC(OC(=O)CCN=C1NS(=O)(=O)c2ccccc21)C(=O)NCc1ccccc1 (configuration not stated),.,.,.,4
O=C(Nc1ccccc1N1CCCCC1)c1ccc(-c2ccc(Cl)cc2)o1,106,0,141*,-4
Oc1c(N=Nc2ccccn2)ccc2ccccc12,36*,-14,89,-61
Clc1ccc2oc(SCc3cccnc3)nc2c1,101,1,99,-9
C#CCOCCOCCOCCNc1nc(N2CCN(C(=O)CCCCCCCCCCNC(=O)[C@H](CCCCN)n3cc(C)nn3)CC2)nc(N2CCN(C(=O)CCCCCCCCCCNC(=O)[C@H](CCCCN)n3cc(CCCC(=O)O)nn3)CC2)n1,.,.,.,114*
COc1cc(NC(=O)CSc2nnc(-c3cc(C)on3)o2)cc(OC)c1,92,-2,100,1
COc1ccc(C(=O)c2sc(Nc3ccccc3)nc2C)cc1,135*,16,111,2
NC(N)=N/N=C/c1ccc(Cl)c(Cl)c1,124,17,104,28
CC(C)Cc1ccc(CN2CCCC(NC(=O)CCN3CCCO3)C2)cc1 (configuration not stated),134*,22,106,2
SMILES,MEKK2 WT-MEK5,MEKK2 mut-MEK5,MEKK3 PB1 HTS,UBC13 inh
CC1(C)N=C(N)N=C(N)N1c1ccc(OCCCOc2ccccc2)c(Cl)c1,165*,46*,116,.
CNc1nn(-c2cccc(Cl)c2)nc1N,-1.0*,8,104,-18
COc1ccc(C(=O)Nn2c(SCC(=O)NC3CCCCC3)nc3ccccc3c2=O)cc1,94,-1,97,31
COc1cccc(C2C3=C(N=c4s/c(=C\c5cccc(O)c5)c(=O)n42)c2ccccc2CC3)c1OC (configuration not stated),97,1,133*,-18
CC(C)(C)OC(=O)NN=C(c1ccc(O)cc1)c1ccc(O)cc1,98,1,101,-5
CCOc1cccc2cc(C(=O)N3CCc4ccccc43)c(=O)oc12,5.0*,8,100,-1
CC1(C)Cc2c(sc3nc(=S)[nH]c(N)c23)CO1,105,2,108,-7
COc1cccc(Oc2cn[nH]c2-c2ccc(OC)cc2O)c1,106,5,105,38
CCN1CCN(Cc2ccc(NC(=O)c3ccc(C)c(NC(=O)C[C@@H]4NC(=O)[C@H](Cc5ccccc5)NC4=O)c3)cc2C(F)(F)F)CC1,97,-8,93,2
C=CCn1c(O)c(N=Nc2nc3ccccc3c(=O)n2-c2ccccc2)c2ccccc21,89,-2,98,-2
O=C(COC(=O)c1cc(S(=O)(=O)Nc2ccccc2Cl)ccc1O)Nc1ccc(F)c(F)c1F,.,.,.,-11
Cc1ccc2c(c1)C=CC(C)(C)S2=O (configuration not stated),101,2,130*,-17
CCOc1ccc(-c2cc(C(=O)OC)[nH]n2)cc1,97,880*,162*,-2
O=C(CNC(=O)c1ccccc1C(F)(F)F)N/N=C/c1cccs1,102,3,103,8
CC(C)CC(=O)NC(=S)N(Cc1ccccc1)Cc1ccccc1,107,1,148*,17
COCCN(C(=S)Nc1cccc(C)c1)C(C)c1cccnc1 (configuration not stated),102,4,103,20
CC(CCc1ccccc1)NC(=O)CN1C(=O)NC2(CCCCC2C)C1=O (configuration not stated),.,.,.,-1
COc1cccc(CC2(CO)CCCN(Cc3ccc(CO)o3)C2)c1 (configuration not stated),99,-2,100,-6
CN1CCN(c2ccc(NC(=S)NC(=O)c3cccc4c(Br)cccc34)cc2)CC1,173*,22,106,36
C#CCOCCOCCOCCNc1nc(N2CCN(C(=O)CCCCCCCCCCNC(=O)[C@H]([C@@H](C)CC)n3cc(CCCCN=C(N)N)nn3)CC2)nc(N2CCN(C(=O)CCCCCCCCCCNC(=O)[C@H]([C@@H](C)CC)n3cc(CCCCN=C(N)N)nn3)CC2)n1,.,.,.,126*
CCOCCCNC(=O)C1CCN(S(=O)(=O)c2ccc3nc4c(c(C(=O)O)c3c2)CCCCC4)CC1,98,2,100,-2
COC(=O)c1cc(S(=O)(=O)NCc2cccc(Br)c2)c[nH]1,111,4,106,6
O=S1(=O)N=C(Nc2ccc(N3CCOCC3)cc2)c2ccccc21,37*,48,100,5
CC(Sc1nnc(C2CC2)n1C1CC1)C(=O)c1ccc(Br)cc1 (configuration not stated),.,.,.,-4
COc1cccc2cc(C(=O)Nc3ccc(S(=O)(=O)NCC4CCCO4)cc3)c(=O)oc12 (configuration not stated),96,-8,92,-1
COCCn1c(-c2ccc(OC)cc2)cnc1N,-6.0*,-4,95,8
CC[C@H](C)[C@@H](C(=O)NCCCCCCCCCCC(=O)N1CCN(C(=O)OC(C)(C)C)CC1)n1cc(CCCCN=C(NC(=O)OC(C)(C)C)NC(=O)OC(C)(C)C)nn1,.,.,.,71*
Nc1ncnc2oc(-c3ccco3)c(-c3ccco3)c12,97,2,101,61*
